Screens (PubChem BioAssay)
MmCpn inh: Inhibitors of TCP-1 ring complex (TRiC) of Methanococcus maripaludis (MmCpn): qHTS | Chaperonin Mm-Cpn (Methanococcus maripaludis) | 0.031% of 330,000 active | Potency, µM (series often up to 76.9 µM), inactives show at the top dose activity, negative = inhibition, actives largely listed as inhibitors | purified Mm-Cpn ATPase, ADP Transcreener TR-FRET; also: % is scaled to controls: 0 for no effect and ±100 for the full control effect; nearly all actives have a fitted effect of over 80% in size
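Quantitative HTS used 25 nM Mm-CPN and 10 uM ATP in magnesium/KCl Tris buffer, pH 7.4, with 1 mM DTT. Hydrolysis ran 30 min at 37°C; ADP was read by HTRF.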
Abeta yeast res: qHTS for compounds that reverse cellular toxicity of Amyloid beta (A-beta) peptide in yeast: Primary Screen; 0.063% of 410,000 active; Potency, µM (series often up to 46.1 µM), most hits filed as activators; yeast expressing A-beta42, growth rescue, OD600, 48 h; response scale: 0% DMSO, 100% iron-clioquinol control; AID 1347071, 2019; also: nearly all actives have a fitted effect of over 55% in size
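Growth rescue measured by 600 nm absorbance after 48 h yeast culture at 30 C with compound. Values normalized between DMSO and an equimolar ferric chloride plus clioquinol control.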
aSyn yeast inh: qHTS of alpha-syn Inhibitors; Potency, µM (titrated, usually from 46.1 µM), for the others: top-dose growth rescue (activation), hits mostly activators; Yeast expressing alpha-synuclein, growth rescue, BacTiter-Glo, 24 h; 0.14% of 370,000 active; AID 652106, 2013; also: % of control where 0% means no effect; nearly all actives have a fitted effect of over 65% in size
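Galactose-induced alpha-syn yeast (OD600=0.02, raffinose-pregrown) + pinned cpd, 24 hr, 30 deg C; growth by BacTiter-Glo luminescence. Growth restoration scores as activation.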
TDP-43 yeast inh: qHTS of TDP-43 Inhibitors; TDP-43 expressing yeast growth rescue, BacTiter-Glo, 24 h; Potency, µM (top dose mostly 46.1 µM), for the others: at the top dose growth rescue (activation), actives largely listed as activators; 1.8% of 410,000 active; AID 652104, 2013; also: % of control where 0% means no effect; nearly all actives have a fitted effect of over 50% in size
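Yeast expressing TDP-43 (pregrown in raffinose, seeded at OD600=0.02 in galactose medium) exposed to compounds 24 hr at 30 deg C. Growth read by BacTiter-Glo luminescence; rescue of toxicity appears as increased signal.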
FUS suppressor: qHTS for Suppressors of FUS Proteinopathy: Primary screen using FUS-linked yeast assay | S. cerevisiae FUS-expressing, growth rescue, OD600, 24 h | Potency, µM (doses to about 76.6 µM), actives largely listed as activators | 0.24% of 390,000 active;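 also: plate controls were DMSO vehicle for no effect and reference control for full effect; nearly all actives have a fitted effect of over 55% in size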
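Read-out: OD at 600 nm after 24hr at 30C, reporting rescue of FUS-induced yeast toxicity. Cells at OD 0.005 in galactose (2%) minimal medium; compounds tested in a dilution series; CP55940 titration from 92uM final as control.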
ClpP mod: qHTS Assay for Activators of ClpP; purified B. subtilis ClpP, FRET peptide cleavage, 20 min; ATP-dependent Clp protease proteolytic subunit (Bacillus subtilis (strain 168)), P80244; Potency, µM (series often up to 57.5 µM), for the others: at the highest dose activity change, negative = active; 1.9% of 340,000 active; active = well fitted falling curve with a large enough effect; inconclusive = small, poorly fitted or top-dose-only effect; inactive = no such curve, though single readings can be large or run the other way; also: the source files actives as falling curves though it sought activators and does not explain the sign; nearly all actives have a fitted effect of over 65% in size
Target sequence (P80244 whole entry, looked up): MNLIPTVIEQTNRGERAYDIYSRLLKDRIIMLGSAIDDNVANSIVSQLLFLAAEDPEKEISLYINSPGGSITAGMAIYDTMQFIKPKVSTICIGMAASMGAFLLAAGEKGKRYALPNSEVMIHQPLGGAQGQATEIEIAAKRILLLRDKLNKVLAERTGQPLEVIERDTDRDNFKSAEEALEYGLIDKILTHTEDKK
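FRET quenching reversal measured ClpP activation: 10 microg/mL B. subtilis ClpP at pH 8 with the FRET-FV decapeptide, read at 430 nm after 320 nm excitation. The 20-min minus 0-min signal was scaled between DMSO/no-enzyme wells and ADEP (5.8 microM final).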
* marks the source's active call; other numbers are inactive results; i = inactive; ? = inconclusive; / = not tested or not shown. A selection: hits, their analogues and other compounds. The true share with any hit is near 3.6%. Unless noted, calls follow the shape of the dose curve; as a rule, active = well fitted curve in the direction sought with a large enough effect; inconclusive = small, poorly fitted or top-dose-only effect, or another doubt; inactive = no such curve, though single readings can be large; an effect the other way counts as inactive or inconclusive. Potency is read from the fitted curve at half-maximal effect.

SMILES	MmCpn inh	Abeta yeast res	aSyn yeast inh	TDP-43 yeast inh	FUS suppressor	ClpP mod
O=C1CCC[C@H]2C[C@H](NCc3ccc(Br)cc3)CC[C@]23CCCN13	/	/	/	/	i	/
COc1ccccc1Cc1c(C2CCCCC2)nc2ccc(Br)cn12	/	i	-2%	13µM*	i	-2%
CCc1ccc(NC(=O)CSc2nc(-c3cccc(OC)c3)nc3c2Cc2c(CO)cnc(C)c2O3)cc1	/	i	/	6%	i	-8%
CCOC(=O)c1cc2c(ccn2-c2ccc(F)cc2)n1CC(=O)N1CCN(C(=O)c2ccco2)CC1	-1%	i	-1%	3%	i	32µM*
COc1ccc(-c2nc(C(=O)NCC3CCCO3)cc3c2[nH]c2ccccc23)cc1 (stereo not drawn)	-18%	i	-4%	0%	?	5%
COc1ccc(C(=O)Nc2ccc(Nc3ccccc3)cc2)cc1[N+](=O)[O-]	-2%	i	?	?	i	1%
COc1cc(NC(=O)c2ccccc2Cl)c2ncccc2c1	-1%	i	3%	20µM*	i	-1%
CC(=O)c1cccc(NC(=S)NC(=O)c2cccc(C)c2)c1	1%	i	-18%	?	/	16µM*
COc1ccccc1CNc1ccc(-c2nc(-c3ccncc3)no2)cc1[N+](=O)[O-]	/	i	/	-18%	i	-1%
C[C@H](CO)N1C[C@H](C)[C@@H](CN(C)S(=O)(=O)c2ccccc2)OCc2cn(nn2)CCCC1=O	/	i	-20%	-13%	i	0%
CCOc1ccc(N(C(C)=O)c2nc(C)cc(C)c2C#N)cc1	-2%	i	-1%	14%	i	25µM*
COc1ccc2oc(C(=O)OCC(=O)Nc3ccc(OC)c(S(N)(=O)=O)c3)c(C)c2c1	0%	i	-5%	-22%	i	28µM*
CCNC(=O)NC(=O)C(C)OC(=O)c1oc2ccc(OC)cc2c1C (stereo not drawn)	1%	i	0%	0%	i	32µM*
COc1cc(C(O)c2nc(-c3cc(F)cc(F)c3)cs2)ccc1F (stereo not drawn)	/	?	?	35µM*	i	0%
COC(=O)C[C@H]1C=C[C@@H](NC(=O)Cc2cccnc2)[C@@H](CO)O1	/	i	-5%	14%	i	-1%
COc1ccccc1C(=O)NC(CCSC)C(=O)NNC(=O)c1ccc(F)cc1 (stereo not drawn)	-4%	i	-1%	-16%	i	28µM*
Cc1cc(SCC(=O)NC2(C#N)CCCCC2)nc2c(C)cccc12	-2%	i	7%	30%	i	32µM*
CC1(C)Cc2c(c(-c3ccco3)[nH]c(=O)c2C#N)CO1	-2%	i	-16%	8%	i	-17%
CC(C)c1ccc(-n2cnn(-c3ncccc3[N+](=O)[O-])c2=O)cc1	2%	i	-3%	11µM*	i	2%
CCC(=O)N(CCc1ccccc1C)Cc1cc2ccc(C)cc2[nH]c1=O	-10%	i	0%	12%	i	-14%
CCSc1nc2ccccc2n1Cc1ccccc1F	3%	i	-11%	14µM*	i	-2%
Cc1ccc(OCC(=O)Nc2ccc(C)c(S(=O)(=O)N3CCCCC3)c2)c([N+](=O)[O-])n1	0%	i	1%	14µM*	i	1%
COc1cc(OC)c(/C=C/c2nc3ccccc3o2)c(OC)c1	/	/	2%	/	/	-1%
O=C(Cn1nc(Cl)nc1Cl)c1cc2ccccc2oc1=O	-3%	i	18%	-6%	/	28µM*
Cc1cccc(C(=O)NC2=NC(c3ccc(Cl)cc3)CC(=O)N2)c1 (stereo not drawn)	/	i	/	?	i	-3%
CCCSc1nnc(Sc2nnnn2-c2ccccc2)s1	-4%	i	0%	18µM*	i	-3%
